PI5P4K alpha inh = qHTS for Inhibitors of phosphatidylinositol 5-phosphate 4-kinase (PI5P4K); PI5P4Kalpha enzyme, ADP-Glo luminescence, 60 min; active compounds read low; Phosphatidylinositol 5-phosphate 4-kinase type-2 alpha (Homo sapiens), P48426; max response, %; 330,000 tested, 1.2% active; active means max response of -50% or lower; inconclusive means between -30% and -50%; inactive means -30% or higher; further: value at the top dose of about 77 µM; on the % scale 0 is the no-effect control and ±100 the full control effect
Target sequence (P48426 whole entry, looked up): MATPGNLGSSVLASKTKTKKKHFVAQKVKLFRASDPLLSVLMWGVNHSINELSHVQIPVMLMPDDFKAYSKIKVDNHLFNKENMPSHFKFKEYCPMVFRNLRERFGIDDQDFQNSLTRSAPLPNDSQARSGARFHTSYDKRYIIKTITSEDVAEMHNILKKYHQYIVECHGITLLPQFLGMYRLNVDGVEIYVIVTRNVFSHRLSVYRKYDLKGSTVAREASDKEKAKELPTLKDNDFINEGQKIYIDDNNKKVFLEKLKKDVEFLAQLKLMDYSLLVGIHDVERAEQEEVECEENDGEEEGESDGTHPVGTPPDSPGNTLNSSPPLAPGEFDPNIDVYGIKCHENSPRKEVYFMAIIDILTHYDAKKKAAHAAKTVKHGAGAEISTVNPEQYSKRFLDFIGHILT
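Enzyme plus substrate dispensed, test compounds pinned in, then ATP (5 microM final) added. After 60 min at RT, ADP-Glo reagent 1 for 45 min and reagent 2 for 30 min preceded luminescence imaging.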
BAZ2B inh = qHTS Assay for Inhibitors of BAZ2B; Bromodomain adjacent to zinc finger domain protein 2B (Homo sapiens), Q9UIF8; AlphaScreen BAZ2B-H3K14Ac peptide displacement; Potency, µM (top dose mostly 114 µM), without a hit: top-dose activity change, negative = inhibition, usual class: inhibitors; 360,000 tested, 4.4% active; further: potency means the concentration at half of the fitted maximal effect; on the % scale 0 is the no-effect control and ±100 the full control effect; nearly all actives have a fitted effect of over 60% in size
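BAZ2B 50 nM plus b-H3(5-23)K14Ac 50 nM, PBS pH 7.4/0.01% Tween-20, 30 min RT; compound added (max 110 uM), 30 min RT; streptavidin donor/Ni-chelate acceptor beads 10 ug/mL final, 20 min dark; AlphaScreen read.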
JMJD2A Tudor inh = qHTS Assay for Inhibitors of JMJD2A-Tudor Domain; AlphaScreen JMJD2A-Tudor / H3K4me3 peptide binding; AID 504339, 2011; Potency, µM (highest dose often 114 µM), inactives show at the highest dose activity change, negative = inhibition, usual class: inhibitors; 390,000 tested, 4.4% active; Lysine-specific demethylase 4A (Homo sapiens), O75164; further: potency means the concentration at half of the fitted maximal effect; on the % scale 0 is the no-effect control and ±100 the full control effect; nearly all actives have a fitted effect of over 50% in size
PLK1 PBD inh = qHTS for Inhibitors of PLK1-PDB (polo-like kinase 1 - polo-box domain): Primary Screen; Serine/threonine-protein kinase PLK1 (Homo sapiens), P53350; Plk1 PBD binding of FITC phosphopeptide, fluorescence polarization; Potency, µM, for the others: max response, negative = inhibition, usual class: inhibitors; 360,000 tested, 2.8% active; further: potency means the concentration at half of the fitted maximal effect; series mostly up to about 57 µM; on the % scale 0 is the no-effect control and ±100 the full control effect; nearly all actives have a fitted effect of over 65% in size
G9a inh = qHTS Assay for Inhibitors of Histone Lysine Methyltransferase G9a; Histone-lysine N-methyltransferase EHMT2 (Homo sapiens), Q96KQ7; G9a H3K9 monomethylation, AlphaScreen, 2 h; Potency, µM (titrated, usually from 102 µM), for inactives: at the top dose activity, negative = inhibition, hits mostly inhibitors; 350,000 tested, 8.8% active; further: potency means the concentration at half of the fitted maximal effect; on the % scale 0 is the no-effect control and ±100 the full control effect; nearly all actives have a fitted effect of over 75% in size
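AlphaScreen read-out: biotin-H3K9 peptide (500 nM) methylation by 20 nM enzyme with 20 uM SAM, 2 h at room temperature after 15 min compound preincubation; anti-monomethyl H3K9 antibody plus donor/acceptor beads, 10 min dark.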
HP1b chromo inh = HTS for Inhibitors of HP1-beta Chromodomain Interactions with Methylated Histone Tails | AID 540317, 2011 | 390,000 tested, 0.56% active | AlphaScreen HP1-beta / biotin-H3K9me3 peptide binding | Potency, µM (series often up to 114 µM), for inactives: top-dose activity change, negative = inhibition, hits mostly inhibitors; further: potency means the concentration at half of the fitted maximal effect; nearly all actives have a fitted effect of over 70% in size
Target sequence (P83916 whole entry, looked up): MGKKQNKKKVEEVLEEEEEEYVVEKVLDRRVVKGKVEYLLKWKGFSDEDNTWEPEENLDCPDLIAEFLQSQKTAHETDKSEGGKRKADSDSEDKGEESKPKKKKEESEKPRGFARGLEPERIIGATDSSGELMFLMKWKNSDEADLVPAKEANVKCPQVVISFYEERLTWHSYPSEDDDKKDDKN
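AlphaScreen: HP1-beta (50 nM) preformed 30 min with biotin-H3(1-18)K9me3 peptide (50 nM) in PBS pH 7.4, 0.01% Tween-20. Compound added for 30 min at RT, then streptavidin donor/nickel chelate acceptor beads (10 ug/mL) for 30 min.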
* = called active by the depositor; ? = inconclusive; nt = not tested or not shown; [ ] = dose if it differs, or a comment. This is a sample that favours compounds with a hit; in the whole collection about 12% have one here. Unless noted, the call rests on the fitted dose curve; in most records, active means well fitted curve in the direction sought with a large enough effect; inconclusive means small, poorly fitted or top-dose-only effect, or another doubt; inactive means no such curve, though single readings can be large; an effect the other way counts as inactive or inconclusive.

SMILES	PI5P4K alpha inh	BAZ2B inh	JMJD2A Tudor inh	PLK1 PBD inh	G9a inh	HP1b chromo inh
Cc1cccc(-n2cc(C(=O)O)c(=O)cc2C)c1	1	-38%	45µM*	-2%	22µM*	-4%
COc1ccc(N2CC(C(=O)NCCc3ccc(Cl)cc3)CC2=O)cc1 (centres undefined)	-1	-1%	-8%	-7%	15%	25%
Cc1cc2cc(CNC(=O)CCC(=O)O)ccc2n1C	-5	?	-10%	4%	18µM*	27%
Cc1ccc(C)c(-n2c(-c3ccc4c(c3)OCO4)n[nH]c2=S)c1	nt	?	25µM*	-9%	4µM*	-6%
Cc1nc(SCc2nc3c(F)cccc3[nH]2)c2oc3ccccc3c2n1	nt	nt	79µM*	nt	nt	29%
CCOC(=O)C(NC(=O)CCl)(Nc1sc(C)c(CC)c1C#N)C(F)(F)F (centres undefined)	2	-6%	-12%	-19%	25µM*	43%
C[C@]12CCC[C@H](O1)c1c(cc3c(c1O)C(=O)c1c(O)cc(O)cc1C3=O)O2	-19	nt	35µM*	?	nt	?
Cc1c(NC(=O)C(=O)/C=C(\O)c2ccc(Cl)cc2)c(=O)n(-c2ccccc2)n1C	-2	?	13µM*	0%	-18%[59 µM]	-1%
O=C1CS/C(=N/N=C/c2ccncc2)N1	0	-6%	?	-8%	nt	17%
O=C(O)c1nn(-c2ccc(F)cc2)ccc1=O	3	13%	-8%	-7%	-7%[2.33 µM]	-6%
CCOC(=O)CSc1nc2ccccc2c(=O)n1CCc1ccc(OC)c(OC)c1	nt	-19%	-17%	nt	2%[59 µM]	22%
C#CCOCCOCCOCCNc1nc(N2CCN(C(=O)Cn3cc(CCO)nn3)CC2)nc(N2CCN(C(=O)[C@H](CCCCN)n3cc(CC(C)O)nn3)CC2)n1 (some centres undefined)	5	nt	89µM*	-3%	nt	6%
C/C(CC(=O)NC(C)(C)C)=N\NC(N)=S	1	?	?	-5%	4µM*	?
O=C(NCCc1c[nH]c2ccccc12)OCCCCOC(=O)NCCc1c[nH]c2ccccc12	24	?	?	-2%	8%[2.33 µM]	-16%
Cc1ccc(S(=O)(=O)N2CCc3ccccc3C2CC(=O)O)cc1 (centres undefined)	-2	-16%	1%	-2%	79µM*	40%
O=C(Nc1cccc(C(=O)N2CCOCC2)c1)C1CC1	-6	nt	-10%	-5%	nt	23%
c1cn2cc(-c3ccc4c(c3)OCO4)nc2s1	-18	?	-27%	24µM*	20%[2.33 µM]	?
Cn1c(CNC(=O)CSc2nc(-c3cccc(Cl)c3)nc3cc(=O)[nH]n23)nc2ccccc21	nt	20%	-4%	nt	61%[59 µM]	76%
CCOC(=O)c1c(C)[nH]c(C(=O)COC(=O)c2ccc(F)c(S(=O)(=O)N3CCOCC3)c2)c1C	2	18%	17%[11.4 µM]	27µM*	-6%[59 µM]	2%
c1ccc(SCc2nc3ccccc3s2)nc1	0	1%	18%	19µM*	35µM*	66%
COc1ccc(OC)c(NC(=O)Cn2c(=O)n(CC3CCCO3)c(=O)c3cc(OC)c(OC)cc32)c1 (centres undefined)	4	-27%	-19%	-5%	-2%	15%
CC1(C)CC(NC(=O)c2ccc(-c3ccc([N+](=O)[O-])cc3)o2)CC(C)(C)N1	-14	-33%	-32%	-28%	45µM*	16%
COc1ccc(NC(=O)C2(C)CCN2CCOc2ccc(C)cc2)cc1OC (centres undefined)	8	nt	nt	-5%	nt	nt
Cc1cccc(C)c1NC(=O)CN1C(=O)C2CC=CCC2C1=O (centres undefined)	-1	-1%	-1%	2%	-2%[12.7 µM]	66%
COC(=O)c1cc(=O)nc(NN=Cc2ccco2)s1	-20	nt	nt	-1%	nt	nt
SMILES	PI5P4K alpha inh	BAZ2B inh	JMJD2A Tudor inh	PLK1 PBD inh	G9a inh	HP1b chromo inh
O=C(NCc1cccs1)c1ccc(Cn2c(SCc3cccc(F)c3)nc3cccnc32)cc1	nt	-4%	-23%	nt	-14%[59 µM]	3%
O=C(COc1ccccc1)N=C1SC2CS(=O)(=O)CC2N1c1ccc(F)cc1 (centres undefined)	6	-4%[57.1 µM]	-14%	-13%	18%	58%
CCN(CC)c1ccc(/C=N/Nc2ccccc2)c(O)c1	nt	45µM*	28µM*	?	?	16µM*
C=C1C(=O)O[C@@H]2[C@H]3O[C@]3(C)CC/C=C(\C)CC[C@@H]12	0	nt	-4%	-1%	7.9µM*	55%
CC1CCCC(=C\c2ccccc2)/C1=N/O (centres undefined)	-7	3%	?	27µM*	10%[59 µM]	?
O=C(COc1ccc([N+](=O)[O-])cc1)N(C1CCCCC1)C1CCS(=O)(=O)C1 (centres undefined)	-2	-5%	?	-1%	?	-1%
CCOC(=O)c1c(C)[nH]c(C)c1C(=O)COC(=O)c1cccc(S(=O)(=O)NC)c1	3	?	-24%	-1%	?	2%
COc1ccc(OC)c(C(=O)NC(CC(N)=O)c2ccc(NCCOc3ccccc3)c([N+](=O)[O-])c2)c1 (centres undefined)	-9	?	?	-5%	nt	-1%
CC(C)(C)c1cc(CCC(=O)NNC(=S)NC(=O)c2ccccc2)cc(C(C)(C)C)c1O	-16	-34%	?	?	28µM*	8%
CN1CCc2c(cc(O)c(O)c2Cl)C(c2cccc(Cl)c2)C1 (centres undefined)	nt	nt	nt	nt	8.9µM*	nt
O=C(N/N=C/c1ccccc1Br)c1cccc(S(=O)(=O)N2CCOCC2)c1	6	4%	-20%	0%	-14%[12.7 µM]	36%
O=S1(=O)N=C(OCc2ccccc2)c2ccccc21	nt	nt	-19%	nt	nt	nt
CCCCn1c(N)c(N(CC(C)C)C(=O)Cc2ccc(S(=O)(=O)N3CCOCC3)s2)c(=O)[nH]c1=O	-15	nt	-6%	-24%	nt	19%
Clc1ccc(C(Cn2ccnc2)OCc2c(Cl)cccc2Cl)c(Cl)c1 (centres undefined)	-1	32µM*	?	-4%	7.9µM*	-25%
COc1ccccc1-n1cc(-c2ccc(C)cc2)[nH]c1=S	-13	?	?	-6%	?	-22%
Cc1ccc(NC(=O)Cn2c(=O)n(CCc3ccccc3)c(=O)c3c4c(sc32)CCCC4)c(C)c1	nt	4%	-12%	nt	-4%[59 µM]	12%
CCOC(=O)C1CCCN(Cc2cccc(Oc3ccccc3)c2)C1 (centres undefined)	-3	?	3.2µM*	-3%	79µM*	?
O=C(Nc1ccc(F)cc1)C(c1ccccc1)N1CCN(CC(=O)N2CCOCC2)CC1 (centres undefined)	-2	6%	-6%	-12%	10µM*	25%
COc1ccccc1/C=C/C=C(\C#N)C(=O)NC(C)c1ccccc1 (centres undefined)	-3	-14%	-23%	-12%	-8%	-16%
